# Experiments:
# Assay in all cases: DAPPL (digital affinity profiling via proximity ligation, sequencing); 10 mM Tris-HCl pH 7.5, 50 mM NaCl, 1 mM DTT, 4% glycerol, room temperature, 30 min; GST-TFs on glutathione beads, 16-mer random dsDNA library, 0.1% formaldehyde crosslink after washing; high values mean tight binding
# Conditions in all cases: protein: recombinant; tags: N-terminal GST; dsDNA, one strand shown
# FLI1 = target: T1, FLI1 (Homo sapiens, UniProt Q01543 1-452)
# T1 sequence: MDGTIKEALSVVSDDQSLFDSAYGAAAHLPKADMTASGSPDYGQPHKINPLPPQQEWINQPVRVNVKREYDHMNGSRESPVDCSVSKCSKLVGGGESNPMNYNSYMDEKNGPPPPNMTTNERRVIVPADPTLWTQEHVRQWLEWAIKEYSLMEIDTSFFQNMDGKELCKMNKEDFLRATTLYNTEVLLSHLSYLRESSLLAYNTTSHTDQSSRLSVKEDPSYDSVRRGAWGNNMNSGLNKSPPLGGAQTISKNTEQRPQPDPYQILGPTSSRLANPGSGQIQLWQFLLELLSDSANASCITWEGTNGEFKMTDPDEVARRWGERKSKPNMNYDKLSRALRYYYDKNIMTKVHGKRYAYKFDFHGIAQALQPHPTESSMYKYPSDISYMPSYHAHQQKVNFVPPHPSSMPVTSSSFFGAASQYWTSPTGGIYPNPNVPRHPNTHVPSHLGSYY
# Outline: (§1)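 In yeast, human transcription factors were expressed with a GST fusion, then pulled down on glutathione beads and given DNA barcodes. Pooled with a tag-only sample, they were exposed to 200 nmole of a 16-mer random double-stranded DNA library (Tris/NaCl/DTT/glycerol buffer, room temperature, 30 min), washed, crosslinked with 0.1% formaldehyde, proximity-ligated using BsaI/T4 ligase for 1 h at 37 °C, PCR-amplified and read on an Illumina NextSeq500. Each hexamer's frequency of reads for a factor, divided by the matching frequency for the tag-only sample, gives the binding signal.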
# ELK1 = target: T2, ELK1 (Homo sapiens, UniProt P19419 1-428)
# T2 sequence: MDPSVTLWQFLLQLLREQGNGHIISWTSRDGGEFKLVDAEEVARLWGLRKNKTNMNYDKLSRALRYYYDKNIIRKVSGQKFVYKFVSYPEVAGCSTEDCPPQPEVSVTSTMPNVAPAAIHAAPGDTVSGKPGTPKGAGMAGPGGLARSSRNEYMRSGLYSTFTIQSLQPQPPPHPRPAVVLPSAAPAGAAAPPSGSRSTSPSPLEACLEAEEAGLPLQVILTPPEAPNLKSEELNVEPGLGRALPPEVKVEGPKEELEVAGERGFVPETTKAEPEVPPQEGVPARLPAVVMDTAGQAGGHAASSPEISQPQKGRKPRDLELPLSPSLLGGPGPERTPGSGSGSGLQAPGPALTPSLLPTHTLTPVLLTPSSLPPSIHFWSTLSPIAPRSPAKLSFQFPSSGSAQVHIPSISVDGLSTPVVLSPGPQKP
# Outline: as §1
# GABPA = target: T3, GABPA (Homo sapiens, UniProt Q06546 1-454)
# T3 sequence: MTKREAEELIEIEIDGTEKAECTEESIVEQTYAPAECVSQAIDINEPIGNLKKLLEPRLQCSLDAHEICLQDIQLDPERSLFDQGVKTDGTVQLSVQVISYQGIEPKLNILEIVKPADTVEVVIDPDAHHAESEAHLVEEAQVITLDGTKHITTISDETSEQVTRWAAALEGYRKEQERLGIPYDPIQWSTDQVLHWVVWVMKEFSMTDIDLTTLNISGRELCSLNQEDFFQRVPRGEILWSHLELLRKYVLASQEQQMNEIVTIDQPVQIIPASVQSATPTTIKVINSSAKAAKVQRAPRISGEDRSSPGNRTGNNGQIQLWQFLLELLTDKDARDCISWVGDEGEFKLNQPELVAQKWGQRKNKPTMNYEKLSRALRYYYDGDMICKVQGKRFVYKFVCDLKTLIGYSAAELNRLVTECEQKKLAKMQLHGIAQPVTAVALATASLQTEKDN
# Outline: as §1
# ERG = target: T4, ERG (Homo sapiens, UniProt P11308 1-479)
# T4 sequence: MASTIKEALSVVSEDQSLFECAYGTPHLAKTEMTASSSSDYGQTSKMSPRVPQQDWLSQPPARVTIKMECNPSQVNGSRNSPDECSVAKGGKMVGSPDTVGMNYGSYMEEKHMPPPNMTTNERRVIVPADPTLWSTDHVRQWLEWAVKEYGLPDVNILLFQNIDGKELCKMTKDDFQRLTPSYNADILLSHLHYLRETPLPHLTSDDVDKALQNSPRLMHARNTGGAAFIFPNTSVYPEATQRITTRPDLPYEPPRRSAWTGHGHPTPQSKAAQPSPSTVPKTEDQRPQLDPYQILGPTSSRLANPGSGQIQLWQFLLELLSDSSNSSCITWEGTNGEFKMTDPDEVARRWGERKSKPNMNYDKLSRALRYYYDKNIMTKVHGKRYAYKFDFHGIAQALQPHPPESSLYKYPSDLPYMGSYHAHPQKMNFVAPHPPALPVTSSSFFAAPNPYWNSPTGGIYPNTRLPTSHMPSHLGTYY
# Outline: as §1
# ELF1 = ELF1 (Homo sapiens, UniProt P32519 1-619)
# Sequence of ELF1 (P32519 whole entry): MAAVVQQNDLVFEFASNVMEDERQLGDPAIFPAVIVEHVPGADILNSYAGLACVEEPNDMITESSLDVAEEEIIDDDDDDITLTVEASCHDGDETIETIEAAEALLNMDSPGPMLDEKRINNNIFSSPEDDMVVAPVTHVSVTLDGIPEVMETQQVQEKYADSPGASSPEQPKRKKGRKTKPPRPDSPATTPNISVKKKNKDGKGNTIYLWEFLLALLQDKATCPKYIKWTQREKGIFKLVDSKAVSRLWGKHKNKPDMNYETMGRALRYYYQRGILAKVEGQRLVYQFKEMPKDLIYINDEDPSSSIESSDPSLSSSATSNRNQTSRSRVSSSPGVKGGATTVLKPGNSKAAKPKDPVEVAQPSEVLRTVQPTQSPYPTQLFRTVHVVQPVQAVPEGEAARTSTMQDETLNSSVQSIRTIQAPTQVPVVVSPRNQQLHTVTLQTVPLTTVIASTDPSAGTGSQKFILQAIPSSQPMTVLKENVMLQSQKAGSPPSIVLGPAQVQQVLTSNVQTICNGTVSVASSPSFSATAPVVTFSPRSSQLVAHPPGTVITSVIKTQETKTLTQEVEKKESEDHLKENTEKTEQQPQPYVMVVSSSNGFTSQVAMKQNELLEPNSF
# Outline: as §1
# EHF = target: T5, EHF (Homo sapiens, UniProt Q9NZC4 1-300)
# T5 sequence: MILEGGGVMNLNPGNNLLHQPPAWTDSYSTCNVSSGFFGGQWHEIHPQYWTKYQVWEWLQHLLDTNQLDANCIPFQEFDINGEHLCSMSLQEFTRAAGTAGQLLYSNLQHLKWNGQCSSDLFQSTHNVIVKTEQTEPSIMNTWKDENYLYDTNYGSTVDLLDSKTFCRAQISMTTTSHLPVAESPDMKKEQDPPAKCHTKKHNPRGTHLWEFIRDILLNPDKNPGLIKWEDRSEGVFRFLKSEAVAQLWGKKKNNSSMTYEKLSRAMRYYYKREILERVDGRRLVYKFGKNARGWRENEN
# Outline: as §1
# SPI1 = SPI1 (Homo sapiens, UniProt P17947 1-270)
# Outline: as §1
# SPIB = SPIB (Homo sapiens, UniProt Q01892 1-262)
# Sequence of SPIB (Q01892 whole entry): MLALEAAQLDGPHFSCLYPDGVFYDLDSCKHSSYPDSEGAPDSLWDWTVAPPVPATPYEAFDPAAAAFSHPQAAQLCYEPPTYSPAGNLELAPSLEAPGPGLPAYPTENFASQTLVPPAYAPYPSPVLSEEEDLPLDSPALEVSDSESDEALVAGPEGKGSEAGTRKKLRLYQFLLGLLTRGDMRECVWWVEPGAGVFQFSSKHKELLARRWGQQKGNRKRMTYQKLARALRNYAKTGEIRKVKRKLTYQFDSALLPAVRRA
# Outline: as §1
# ELK3 = target: T6, ELK3 (Homo sapiens, UniProt P41970 1-407)
# T6 sequence: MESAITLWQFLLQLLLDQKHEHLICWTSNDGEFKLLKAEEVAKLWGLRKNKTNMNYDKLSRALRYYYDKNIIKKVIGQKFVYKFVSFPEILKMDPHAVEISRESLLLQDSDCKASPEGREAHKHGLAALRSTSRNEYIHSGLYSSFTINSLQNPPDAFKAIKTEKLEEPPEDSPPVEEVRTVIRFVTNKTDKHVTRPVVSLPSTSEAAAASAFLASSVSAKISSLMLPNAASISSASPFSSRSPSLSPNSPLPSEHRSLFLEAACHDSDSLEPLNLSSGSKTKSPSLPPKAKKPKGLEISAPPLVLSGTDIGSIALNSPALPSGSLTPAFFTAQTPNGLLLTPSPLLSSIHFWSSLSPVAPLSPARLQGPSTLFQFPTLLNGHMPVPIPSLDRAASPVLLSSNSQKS
# Outline: as §1
sequence,measurement,setting,value
TGGTTC,binding signal,FLI1,"1.45 fold enrichment (6-mer frequency, TF over GST control)"
same,binding signal,ELK1,"1.33 fold enrichment (6-mer frequency, TF over GST control)"
same,binding signal,GABPA,"1.35 fold enrichment (6-mer frequency, TF over GST control)"
same,binding signal,ERG,"1.29 fold enrichment (6-mer frequency, TF over GST control)"
same,binding signal,ELF1,"1.28 fold enrichment (6-mer frequency, TF over GST control)"
same,binding signal,EHF,"1.31 fold enrichment (6-mer frequency, TF over GST control)"
same,binding signal,SPI1,"1.32 fold enrichment (6-mer frequency, TF over GST control)"
same,binding signal,SPIB,"1.37 fold enrichment (6-mer frequency, TF over GST control)"
same,binding signal,ELK3,"1.32 fold enrichment (6-mer frequency, TF over GST control)"

# From publication PMC7862700, “An all-to-all approach to the identification of sequence-specific readers for epigenetic DNA modifications on cytosine”
